# Inconclusive results are not listed. A call without a number means that no potency is given here. Activity calls are given as the source filed them. The call rests on the fitted dose curve; in most records, active means well fitted curve in the direction sought with a large enough effect; inconclusive means small, poorly fitted or top-dose-only effect, or another doubt; inactive means no such curve, though single readings can be large; an effect the other way counts as inactive or inconclusive.
# Target: Rap guanine nucleotide exchange factor 4 (Homo sapiens) (UniProt Q8WZA2)
# Sequence (Q8WZA2 whole entry, looked up): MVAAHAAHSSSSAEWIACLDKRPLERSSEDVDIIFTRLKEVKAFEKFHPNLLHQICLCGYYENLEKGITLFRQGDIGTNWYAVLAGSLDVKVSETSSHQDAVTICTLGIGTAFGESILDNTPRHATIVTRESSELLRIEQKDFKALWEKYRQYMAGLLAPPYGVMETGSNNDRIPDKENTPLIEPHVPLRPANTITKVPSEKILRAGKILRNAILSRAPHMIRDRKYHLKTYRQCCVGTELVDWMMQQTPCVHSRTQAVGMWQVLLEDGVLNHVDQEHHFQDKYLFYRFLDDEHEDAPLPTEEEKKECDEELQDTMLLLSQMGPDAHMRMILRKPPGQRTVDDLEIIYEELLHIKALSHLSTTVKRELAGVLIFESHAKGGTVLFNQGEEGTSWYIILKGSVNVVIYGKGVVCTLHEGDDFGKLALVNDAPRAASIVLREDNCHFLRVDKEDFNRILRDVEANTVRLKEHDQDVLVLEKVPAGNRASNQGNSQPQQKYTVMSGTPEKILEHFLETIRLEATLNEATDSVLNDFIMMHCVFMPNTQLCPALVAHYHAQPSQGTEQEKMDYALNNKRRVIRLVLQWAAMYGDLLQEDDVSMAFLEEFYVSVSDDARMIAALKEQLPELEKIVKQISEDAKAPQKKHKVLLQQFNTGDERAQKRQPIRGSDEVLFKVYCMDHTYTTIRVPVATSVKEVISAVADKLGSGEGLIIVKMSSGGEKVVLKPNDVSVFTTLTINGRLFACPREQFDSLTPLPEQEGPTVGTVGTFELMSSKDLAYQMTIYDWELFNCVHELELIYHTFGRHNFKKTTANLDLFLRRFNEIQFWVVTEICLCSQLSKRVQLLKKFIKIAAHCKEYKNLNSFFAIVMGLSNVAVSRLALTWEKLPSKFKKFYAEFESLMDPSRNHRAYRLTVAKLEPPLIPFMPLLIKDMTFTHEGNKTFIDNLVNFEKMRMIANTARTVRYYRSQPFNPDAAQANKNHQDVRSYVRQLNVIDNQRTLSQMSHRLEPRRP
# Experiment: Confirmatory qHTS for agonist of cAMP-regulated guanine nucleotide exchange factor 4 (EPAC2) (AID 1645884);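 further: nucleotide exchange releases bodipy-GDP from Rap1 and this lowers its fluorescence; nearly all actives have a fitted effect of over 65% in size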; further: potency means the concentration at half of the fitted maximal effect
# Details: EPAC2 GEF activity, Rap1B-BODIPY-GDP fluorescence; series mostly up to 154 µM
Compound,Potency,activation
CCOc1cccc2sc(N3CCN(C(=O)C(C)(C)C)CC3)nc12,inactive,
COc1ccccc1NC(=O)c1sc2nc(Cc3ccccc3)cc(C(F)(F)F)c2c1N,,"-0.606% [at 17.1 µM, percent relative to cAMP agonist control] (inactive)"
Cc1cc(/C=C2\SC(=S)N(C)C2=O)c(C)n1-c1ccccc1O,100 µM (active),
COc1cccc2c1C(=O)c1c(O)c3c(c(O)c1C2=O)CC(O)(C(=O)CO)CC3OC1CC(N(C)C)C(O)C(C)O1 (stereo unspecified),,"8.33% [at 17.1 µM, percent relative to cAMP agonist control] (inactive)"

# Target: Rap guanine nucleotide exchange factor 4 (Homo sapiens) (UniProt Q8WZA2)
# Experiment: Confirmatory qHTS for antagonist of cAMP-regulated guanine nucleotide exchange factor 4 (EPAC2) (AID 1645885); further: nearly all actives have a fitted effect of over 25% in size; further: potency means the concentration at half of the fitted maximal effect
# Details: EPAC2 Rap1B-BODIPY-GDP exchange fluorescence, biochemical; series mostly up to 12.7 µM
Compound,Potency,outcome
CCN(CC)c1ccc2cc(S(=O)(=O)c3ccc(Cl)cc3)c(=O)oc2c1,42.6 µM (active),
COc1ccc2c3c(cccc13)C(=O)CC2,inactive,
COc1cccc2c1C(=O)c1c(O)c3c(c(O)c1C2=O)CC(O)(C(C)=O)CC3OC1CC(N(C)C)C(O)C(C)O1 (stereo unspecified),inactive,
O=c1c(/C=C(\O)c2ccc(F)cc2)nc2ccccc2n1-c1ccccc1,inactive,
CC1=Nc2ccccc2/C1=C\c1nc(-c2ccc(F)cc2)oc1O,inactive,
CCCn1c(O)c(N=Nc2ccc3ccccc3n2)c2ccccc21,21.3 µM (active),
CC(C)(C)CNC(=O)c1cccc2c1C(=O)c1ccc(-c3cc4ccccc4o3)cc1S2(=O)=O,inactive,
CCC1(c2ccccc2)NC(=O)N(CC(=O)Nc2ccc(OC)nc2)C1=O (stereo unspecified),inactive,
COc1ccccc1NC(=O)/C(C#N)=C/c1cc([N+](=O)[O-])ccc1N1CCCC1,75.7 µM (active),
CCN(CC)c1ccc2cc(-c3nnc(-c4ccncc4)o3)c(=O)oc2c1,75.7 µM (active),
Cc1ccccc1C(=O)Nc1ccc(C(=O)OCc2cc(=O)n3c4c(sc3n2)CCCC4)cc1,inactive,
CCN1CCc2c(sc(NC(=O)CSc3ccccc3)c2-c2nc3ccccc3s2)C1,3.79 µM (active),
Oc1ccc2nnc3c(Br)cnn3c2c1,inactive,
Cc1nc2ccccc2n2c(O)c(CC(=O)O)cc12,inactive,
COc1ccc2noc3c2c1C(=O)c1ccccc1-3,inactive,
Cc1nc(Cl)c2c(n1)NC1=C(O2)C(=O)CCC1,inactive,

Compound,Potency,outcome
Cc1ccc(OCc2nc3ccccc3n2CC(C)C)cc1,inactive,
COCCn1c2nc(=O)n(-c3ccccc3)c(=O)c-2nc2ccccc21,75.7 µM (active),
O=C(NCc1ccc(F)cc1)c1cccc2c1C(=O)c1ccc(N3CCC(Cc4ccccc4)CC3)cc1S2(=O)=O,inactive,
Nc1ccc2nc3c(=O)n(CCc4ccccc4)c(=O)[nH]c3nc2c1,42.6 µM (active),
Cc1cccc(N2C(=O)c3cccc4c(N)ccc(c34)C2=O)c1,84.9 µM (active),
CCN(CC)c1ccc2cc(C(=O)Nc3ccccn3)c(=O)oc2c1,inactive,
CNc1ccc2c3c(cccc13)C(=O)N(C)C2=O,84.9 µM (active),
CCOC(=O)C1=C(C)NC(SC)=C(C#N)C1CC(C)C (stereo unspecified),inactive,
CCN(CC)c1ccc(/C=C(\C#N)C(=O)c2ccc(Br)cc2)cc1,inactive,
Nc1ccc2c3c(cccc13)C(=O)N(c1ccccc1)C2=O,inactive,
N#Cc1c(-c2cccs2)nc(SCC(=O)c2ccc(Br)cc2)[nH]c1=O,inactive,
CCOc1cccc2sc(N3CCN(C(=O)C(C)(C)C)CC3)nc12,,inactive [at 12.7 µM]
COc1ccccc1NC(=O)c1sc2nc(Cc3ccccc3)cc(C(F)(F)F)c2c1N,inactive,
Cc1cc(/C=C2\SC(=S)N(C)C2=O)c(C)n1-c1ccccc1O,inactive,
COc1cccc2c1C(=O)c1c(O)c3c(c(O)c1C2=O)CC(O)(C(=O)CO)CC3OC1CC(N(C)C)C(O)C(C)O1 (stereo unspecified),inactive,

# Target: Rap guanine nucleotide exchange factor 3 (Homo sapiens) (UniProt O95398)
# Sequence (O95398 whole entry, looked up): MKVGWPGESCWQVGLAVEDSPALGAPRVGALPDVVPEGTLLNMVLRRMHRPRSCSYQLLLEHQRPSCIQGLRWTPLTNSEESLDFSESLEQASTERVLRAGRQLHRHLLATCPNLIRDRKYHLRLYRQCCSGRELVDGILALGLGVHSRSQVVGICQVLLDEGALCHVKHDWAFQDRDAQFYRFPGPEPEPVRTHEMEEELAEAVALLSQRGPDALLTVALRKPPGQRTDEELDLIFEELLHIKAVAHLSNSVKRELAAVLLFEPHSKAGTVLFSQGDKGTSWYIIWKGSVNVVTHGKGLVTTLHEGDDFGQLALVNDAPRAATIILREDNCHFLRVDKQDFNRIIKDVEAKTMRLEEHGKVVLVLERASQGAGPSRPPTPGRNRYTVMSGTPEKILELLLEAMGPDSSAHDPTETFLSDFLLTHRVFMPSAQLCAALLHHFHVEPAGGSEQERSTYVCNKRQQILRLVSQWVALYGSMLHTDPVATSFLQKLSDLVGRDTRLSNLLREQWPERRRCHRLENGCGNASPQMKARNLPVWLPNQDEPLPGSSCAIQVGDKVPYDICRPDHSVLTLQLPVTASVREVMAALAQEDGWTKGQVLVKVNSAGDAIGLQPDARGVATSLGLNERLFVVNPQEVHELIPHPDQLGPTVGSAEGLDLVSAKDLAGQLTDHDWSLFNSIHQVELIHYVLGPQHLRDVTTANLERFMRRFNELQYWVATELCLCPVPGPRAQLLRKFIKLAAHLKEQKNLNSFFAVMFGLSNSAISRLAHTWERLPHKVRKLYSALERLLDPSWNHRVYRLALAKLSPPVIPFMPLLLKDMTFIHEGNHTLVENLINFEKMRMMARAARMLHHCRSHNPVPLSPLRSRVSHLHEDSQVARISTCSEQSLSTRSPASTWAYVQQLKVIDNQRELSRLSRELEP
# Experiment: Counterscreen qHTS for antagonist of cAMP-regulated guanine nucleotide exchange factor 3 (EPAC1) (AID 1645888);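 further: fluorescence loss as bound BODIPY-GDP is released from Rap1B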
# Details: Rap1B-BODIPY-GDP nucleotide exchange, fluorescence; series mostly up to 154 µM
# In short: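 Rap1B–BODIPY-GDP (250 nM) with 50 uM GDP; compounds pin-transferred to 9.74 nM–152 uM final (activator) or from 7.32 nM upwards (inhibitor). Fluorescence Ex/Em 480/540 nm read at 5 and 30 min, then after adding cAMP or buffer, at room temperature.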
Compound,Potency,"activity change, negative = inhibition"
CCN(CC)c1ccc2cc(S(=O)(=O)c3ccc(Cl)cc3)c(=O)oc2c1,inactive,
COc1cccc2c1C(=O)c1c(O)c3c(c(O)c1C2=O)CC(O)(C(C)=O)CC3OC1CC(N(C)C)C(O)C(C)O1 (stereo unspecified),,80.1% [at 30.8 µM] (inactive)
O=C(NCCOc1ccc(F)cc1)c1ccccc1SCc1ccccc1,,18.3% [at 30.8 µM] (inactive)
O=c1c(/C=C(\O)c2ccc(F)cc2)nc2ccccc2n1-c1ccccc1,inactive,
CC1=Nc2ccccc2/C1=C\c1nc(-c2ccc(F)cc2)oc1O,inactive,
CCCn1c(O)c(N=Nc2ccc3ccccc3n2)c2ccccc21,inactive,
COCc1c(C(=O)N2CCc3ccccc32)oc2ccccc12,inactive,
CCC1(c2ccccc2)NC(=O)N(CC(=O)Nc2ccc(OC)nc2)C1=O (stereo unspecified),,-15.6% [at 30.8 µM] (inactive)
CC(C)CC(=NNC(=O)c1ccncc1)c1cc(Cl)ccc1O,inactive,
COc1ccccc1NC(=O)/C(C#N)=C/c1cc([N+](=O)[O-])ccc1N1CCCC1,inactive,
CCN(CC)c1ccc2cc(-c3nnc(-c4ccncc4)o3)c(=O)oc2c1,inactive,
COC(=O)CCc1nc2cc(Cl)ccc2n(Cc2ccccc2)c1=O,inactive,
Cc1ccccc1C(=O)O/N=C(\c1ccccc1)c1ccccn1,,3.56% [at 30.8 µM] (inactive)
Cc1ccc(NC(=O)CSc2nnc(-c3cc4occc4n3C)n2-c2ccccc2C)c(Cl)c1,inactive,
O=C(C(=Cc1ccc(O)cc1)c1ccccc1)c1ccccc1,inactive,
CCN1CCc2c(sc(NC(=O)CSc3ccccc3)c2-c2nc3ccccc3s2)C1,inactive,
Oc1ccc2nnc3c(Br)cnn3c2c1,inactive,
Cc1nc2ccccc2n2c(O)c(CC(=O)O)cc12,inactive,
Cc1nc(Cl)c2c(n1)NC1=C(O2)C(=O)CCC1,,20% [at 30.8 µM] (inactive)
O=C(NCc1ccc(F)cc1)c1cccc2c1C(=O)c1ccc(N3CCC(Cc4ccccc4)CC3)cc1S2(=O)=O,,83.7% [at 30.8 µM] (inactive)
Nc1ccc2nc3c(=O)n(CCc4ccccc4)c(=O)[nH]c3nc2c1,inactive,
CCN(CC)c1ccc2cc(C(=O)Nc3ccccn3)c(=O)oc2c1,inactive,
COc1ccc(C(C#N)=Cc2ccccc2OC)cc1,,-8.61% [at 30.8 µM] (inactive)
O=S1(=O)C=C(Oc2ccc3ccccc3c2)c2ccccc21,,21.2% [at 30.8 µM] (inactive)
CCN(CC)c1ccc(/C=C(\C#N)C(=O)c2ccc(Br)cc2)cc1,inactive,
COc1cccc2c1C(=O)c1c(O)c3c(c(O)c1C2=O)CC(O)(C(=O)CO)CC3OC1CC(N(C)C)C(O)C(C)O1 (stereo unspecified),,33.3% [at 30.8 µM] (inactive)

# Source: PubChem BioAssay (NCATS)
